# Source: paper PMC11062922 (Nature Chemical Biology, 2023)
# Like-named read-outs stand apart in the source and are kept apart here.
# What was measured:
# Parameters in all cases: species or system human, MV4-11 + K-562 + COLO205 + SK-N-BE2 + OVCAR-8
# ADCK1 = details: read-out: apparent Kd; compound concentrations: 100 nM and 1000 nM (sheet 'Samples'), CATDS: 1.95230654661257E-2; n = 1
# AKT1 = details: read-out: apparent Kd; compound concentrations: 100 nM and 1000 nM (sheet 'Samples'), CATDS: 2.9179929134034902E-2; n = 1
# AKT2 = details: read-out: apparent Kd; compound concentrations: 100 nM and 1000 nM (sheet 'Samples'), CATDS: 2.7091450445171202E-2; n = 1
# CDC42BPA = details: read-out: apparent Kd; compound concentrations: 100 nM and 1000 nM (sheet 'Samples'), CATDS: 1.9780691565578001E-2; n = 1
# CDC42BPB = details: read-out: apparent Kd; compound concentrations: 100 nM and 1000 nM (sheet 'Samples'), CATDS: 1.71408665149138E-2; n = 1
# CDK17 = details: read-out: apparent Kd; compound concentrations: 100 nM and 1000 nM (sheet 'Samples'), CATDS: 1.7217162863952602E-2; n = 1
# CIT = details: read-out: apparent Kd; compound concentrations: 100 nM and 1000 nM (sheet 'Samples'), CATDS: 2.24347173261998E-2; n = 1
# GSK3A = details: read-out: apparent Kd; compound concentrations: 100 nM and 1000 nM (sheet 'Samples'), CATDS: 4.2719516683869502E-2; n = 1
# GSK3B = details: read-out: apparent Kd; compound concentrations: 100 nM and 1000 nM (sheet 'Samples'), CATDS: 3.83672032367414E-2; n = 1
# IKBKE = details: read-out: apparent Kd; compound concentrations: 100 nM and 1000 nM (sheet 'Samples'), CATDS: 1.7325644717854999E-2; n = 1
# IRAK3 = details: read-out: apparent Kd; compound concentrations: 100 nM and 1000 nM (sheet 'Samples'), CATDS: 2.0418472541538401E-2; n = 1
# JAK2 = details: read-out: apparent Kd, compound concentrations: 100 nM and 1000 nM (sheet 'Samples'), n = 1
# LATS1 = details: read-out: apparent Kd; compound concentrations: 100 nM and 1000 nM (sheet 'Samples'), CATDS: 3.9734792534973799E-2; n = 1
# MARK2 = details: read-out: apparent Kd; compound concentrations: 100 nM and 1000 nM (sheet 'Samples'), CATDS: 2.5049968914142899E-2; n = 1
# MARK3 = details: read-out: apparent Kd; compound concentrations: 100 nM and 1000 nM (sheet 'Samples'), CATDS: 2.50648330516796E-2; n = 1
# MARK4 = details: read-out: apparent Kd; compound concentrations: 100 nM and 1000 nM (sheet 'Samples'), CATDS: 2.22913749693762E-2; n = 1
# MTOR = details: read-out: apparent Kd; compound concentrations: 100 nM and 1000 nM (sheet 'Samples'), CATDS: 2.8143895354302499E-2; n = 1
# PAK4 = details: read-out: apparent Kd; compound concentrations: 100 nM and 1000 nM (sheet 'Samples'), CATDS: 7.9705302542388501E-2; n = 1
# PAK6 = details: read-out: apparent Kd; compound concentrations: 100 nM and 1000 nM (sheet 'Samples'), CATDS: 0.106835733020908; n = 1
# PI4KB = details: read-out: apparent Kd; compound concentrations: 100 nM and 1000 nM (sheet 'Samples'), CATDS: 2.3618528560732301E-2; n = 1
# PIK3CA = details: read-out: apparent Kd; compound concentrations: 100 nM and 1000 nM (sheet 'Samples'), CATDS: 5.0539059632895601E-2; n = 1
# PIK3CD = details: read-out: apparent Kd; compound concentrations: 100 nM and 1000 nM (sheet 'Samples'), CATDS: 6.1879573349501601E-2; n = 1
# PIM2 = details: read-out: apparent Kd; compound concentrations: 100 nM and 1000 nM (sheet 'Samples'), CATDS: 1.8579492636517099E-2; n = 1
# PKN1 = details: read-out: apparent Kd; compound concentrations: 100 nM and 1000 nM (sheet 'Samples'), CATDS: 3.3974214988559501E-2; n = 1
# PKN2 = details: read-out: apparent Kd; compound concentrations: 100 nM and 1000 nM (sheet 'Samples'), CATDS: 1.8056964738192099E-2; n = 1
# PKN3 = details: read-out: apparent Kd; compound concentrations: 100 nM and 1000 nM (sheet 'Samples'), CATDS: 6.5050017907180402E-2; n = 1
# PRKACA = details: read-out: apparent Kd; compound concentrations: 100 nM and 1000 nM (sheet 'Samples'), CATDS: 2.14323323603763E-2; n = 1
# PRKACB = details: read-out: apparent Kd; compound concentrations: 100 nM and 1000 nM (sheet 'Samples'), CATDS: 2.3381704422051099E-2; n = 1
# PRKACG = details: read-out: apparent Kd; compound concentrations: 100 nM and 1000 nM (sheet 'Samples'), CATDS: 2.46536070948064E-2; n = 1
# PRKAG1 = details: read-out: apparent Kd; compound concentrations: 100 nM and 1000 nM (sheet 'Samples'), CATDS: 2.0047926729344401E-2; n = 1
# PRKCD = details: read-out: apparent Kd; compound concentrations: 100 nM and 1000 nM (sheet 'Samples'), CATDS: 1.7220600193925E-2; n = 1
# PRKG1 = details: read-out: apparent Kd; compound concentrations: 100 nM and 1000 nM (sheet 'Samples'), CATDS: 2.2056800835646401E-2; n = 1
# PRKX;PRKY = details: read-out: apparent Kd; compound concentrations: 100 nM and 1000 nM (sheet 'Samples'), CATDS: 5.5547171780811498E-2; n = 1
# ROCK2 = details: read-out: apparent Kd; compound concentrations: 100 nM and 1000 nM (sheet 'Samples'), CATDS: 2.36815478984151E-2; n = 1
# RPS6KA4 = details: read-out: apparent Kd; compound concentrations: 100 nM and 1000 nM (sheet 'Samples'), CATDS: 1.94570911667616E-2; n = 1
# RPS6KA5 = details: read-out: apparent Kd; compound concentrations: 100 nM and 1000 nM (sheet 'Samples'), CATDS: 1.9053083137800499E-2; n = 1
# RPS6KB1 = details: read-out: apparent Kd; compound concentrations: 100 nM and 1000 nM (sheet 'Samples'), CATDS: 1.8709076421106301E-2; n = 1
# STK16 = details: read-out: apparent Kd; compound concentrations: 100 nM and 1000 nM (sheet 'Samples'), CATDS: 1.87060817181595E-2; n = 1
# TAOK2 = details: read-out: apparent Kd; compound concentrations: 100 nM and 1000 nM (sheet 'Samples'), CATDS: 1.8592761990064401E-2; n = 1
# TGFBR1 = details: read-out: apparent Kd; compound concentrations: 100 nM and 1000 nM (sheet 'Samples'), CATDS: 1.75354561240674E-2; n = 1
# ACVR2B = details: read-out: apparent Kd; compound concentrations: 100 nM and 1000 nM (sheet 'Samples'), CATDS: 8.8140626462379107E-2; n = 1
# BCR = details: read-out: apparent Kd; compound concentrations: 100 nM and 1000 nM (sheet 'Samples'), CATDS: 0.117591173693898; n = 1
# EPHA1 = details: read-out: apparent Kd; compound concentrations: 100 nM and 1000 nM (sheet 'Samples'), CATDS: 0.1160485900451; n = 1
# GAK = details: read-out: apparent Kd; compound concentrations: 100 nM and 1000 nM (sheet 'Samples'), CATDS: 9.8647992016736893E-2; n = 1
# RET = details: read-out: apparent Kd; compound concentrations: 100 nM and 1000 nM (sheet 'Samples'), CATDS: 0.12743524996908201; n = 1
# RIPK2 = details: read-out: apparent Kd; compound concentrations: 100 nM and 1000 nM (sheet 'Samples'), CATDS: 0.19291932694362501; n = 1
# RIPK3 = details: read-out: apparent Kd; compound concentrations: 100 nM and 1000 nM (sheet 'Samples'), CATDS: 8.1688105237549893E-2; n = 1
# SIK2 = details: read-out: apparent Kd; compound concentrations: 100 nM and 1000 nM (sheet 'Samples'), CATDS: 9.6722651513250199E-2; n = 1
structure (smiles),measurement,setting,value
CCn1c(-c2nonc2N)nc2c(C#CC(C)(C)O)ncc(OCC3CCNCC3)c21.O=C(O)C(F)(F)F [GSK554170A],potency estimated from few doses,ADCK1,1500 nM
same,potency estimated from few doses,AKT1,520 nM
same,potency estimated from few doses,AKT2,616 nM
same,potency estimated from few doses,CDC42BPA,1440 nM
same,potency estimated from few doses,CDC42BPB,2430 nM
same,potency estimated from few doses,CDK17,2390 nM
same,potency estimated from few doses,CIT,993 nM
same,potency estimated from few doses,GSK3A,240 nM
same,potency estimated from few doses,GSK3B,295 nM
same,potency estimated from few doses,IKBKE,2320 nM
same,potency estimated from few doses,IRAK3,1310 nM
same,potency estimated from few doses,JAK2; CATDS: 0.192481748469752,25.1 nM
same,potency estimated from few doses,LATS1,275 nM
same,potency estimated from few doses,MARK2,744 nM
same,potency estimated from few doses,MARK3,743 nM
same,potency estimated from few doses,MARK4,1010 nM
same,potency estimated from few doses,MTOR,564 nM
same,potency estimated from few doses,PAK4,84.6 nM
same,potency estimated from few doses,PAK6,55.1 nM
same,potency estimated from few doses,PI4KB,865 nM
same,potency estimated from few doses,PIK3CA,178 nM
same,potency estimated from few doses,PIK3CD,126 nM
same,potency estimated from few doses,PIM2,1780 nM
same,potency estimated from few doses,PKN1,375 nM
same,potency estimated from few doses,PKN2,1980 nM
same,potency estimated from few doses,PKN3,116 nM
same,potency estimated from few doses,PRKACA,1130 nM
same,potency estimated from few doses,PRKACB,888 nM
same,potency estimated from few doses,PRKACG,775 nM
same,potency estimated from few doses,PRKAG1,1380 nM
same,potency estimated from few doses,PRKCD,2380 nM
same,potency estimated from few doses,PRKG1,1040 nM
same,potency estimated from few doses,PRKX;PRKY,151 nM
same,potency estimated from few doses,ROCK2,859 nM
same,potency estimated from few doses,RPS6KA4,1520 nM
same,potency estimated from few doses,RPS6KA5,1630 nM
same,potency estimated from few doses,RPS6KB1,1740 nM
same,potency estimated from few doses,STK16,1740 nM
same,potency estimated from few doses,TAOK2,1780 nM
same,potency estimated from few doses,TGFBR1,2210 nM
Fc1cc(Cl)ccc1Nc1ccnc2cc(-c3ccc(CN4CCSCC4)o3)ccc12 [GW560106X],potency estimated from few doses,ACVR2B,1650 nM
same,potency estimated from few doses,BCR,830 nM
same,potency estimated from few doses,EPHA1,853 nM
same,potency estimated from few doses,GAK,1220 nM
same,potency estimated from few doses,JAK2; CATDS: 0.147380455866959,547 nM
same,potency estimated from few doses,RET,710 nM
same,potency estimated from few doses,RIPK2,357 nM
same,potency estimated from few doses,RIPK3,2080 nM
same,potency estimated from few doses,SIK2,1290 nM
